Reference: the supplement of paper PMC8728848
This excerpt belongs to a sample that is enriched for the strongest signals.

Columns and labels:
Test in all cases: glycan array binding signal (z-score within array); higher = stronger binding
Settings in all cases: glycan notation: IUPAC condensed, linker removed
[1] = target: Fuc(a1-2)Gal(b1-3)GalNAc(b1-3)Gal
Summary of the method: (§1)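 Glycan array data came from 3228 arrays in the Consortium for Functional Glycomics database, and only arrays with an available protein sequence were kept. Glycan names were put into IUPAC-condensed notation, and columns mapping to the same glycan were averaged. The binding signal is a within-array Z-score, averaged across arrays of one protein sequence run at different concentrations or buffers and across linkers. A negative Z-score can be read as non-binding.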

[2] = target: Fuc(a1-2)Gal(b1-3)GlcNAc(b1-2)Man(a1-3)[Fuc(a1-2)Gal(b1-3)GlcNAc(b1-2)Man(a1-6)]Man(b1-4)GlcNAc(b1-4)[Fuc(a1-6)]GlcNAc
Summary of the method: as §1

[3] = target: Fuc(a1-2)Gal(b1-4)GlcNAc(b1-3)GalNAc
Summary of the method: as §1

[4] = target: Fuc(a1-2)Gal(b1-4)[Fuc(a1-3)]GlcNAc(b1-3)GalNAc
Summary of the method: as §1

[5] = target: Fuc(a1-2)[Gal(a1-3)]Gal(b1-3)GlcNAc
Summary of the method: as §1

[6] = target: Fuc(a1-2)[Gal(a1-3)]Gal(b1-3)GlcNAc(b1-2)Man(a1-3)[Fuc(a1-2)[Gal(a1-3)]Gal(b1-3)GlcNAc(b1-2)Man(a1-6)]Man(b1-4)GlcNAc(b1-4)GlcNAc
Summary of the method: as §1

[7] = target: Fuc(a1-2)[Gal(a1-3)]Gal(b1-4)[Fuc(a1-3)]Glc
Summary of the method: as §1

[8] = target: Fuc(a1-2)[GalNAc(a1-3)]Gal(b1-4)GlcNAc
Summary of the method: as §1

Fuc(a1-4)GlcNAc = target: Fuc(a1-4)GlcNAc
Summary of the method: as §1

[9] = target: Gal(a1-3)Gal(b1-3)GlcNAc(b1-2)Man(a1-3)[Gal(a1-3)Gal(b1-3)GlcNAc(b1-2)Man(a1-6)]Man(b1-4)GlcNAc(b1-4)GlcNAc
Summary of the method: as §1

[10] = target: Gal(a1-3)Gal(b1-3)[Fuc(a1-4)]GlcNAc(b1-2)Man(a1-3)[Gal(a1-3)Gal(b1-3)[Fuc(a1-4)]GlcNAc(b1-2)Man(a1-6)]Man(b1-4)GlcNAc(b1-4)GlcNAc
Summary of the method: as §1

Gal(a1-4)GlcNAc = target: Gal(a1-4)GlcNAc
Summary of the method: as §1

Gal(a1-6)Glc = target: Gal(a1-6)Glc
Summary of the method: as §1

Gal(b1-3)Gal(b1-4)GlcNAc = target: Gal(b1-3)Gal(b1-4)GlcNAc
Summary of the method: as §1

[11] = target: Gal(b1-3)[Fuc(a1-4)]GlcNAc(b1-2)Man(a1-3)[Gal(b1-3)[Fuc(a1-4)]GlcNAc(b1-2)Man(a1-6)]Man(b1-4)GlcNAc(b1-4)GlcNAc
Summary of the method: as §1

[12] = target: Gal(b1-3)[Fuc(a1-4)]GlcNAc(b1-3)Gal(b1-3)[Fuc(a1-4)]GlcNAc
Summary of the method: as §1

[13] = target: Gal(b1-3)[GlcNAc(b1-6)]GalNAc
Summary of the method: as §1

[14] = target: Gal(b1-4)GlcNAc(b1-3)Gal(b1-4)[Fuc(a1-3)GlcNAc(b1-6)]Gal(b1-4)Glc
Summary of the method: as §1

Gal3S(b1-4)Glc = target: Gal3S(b1-4)Glc
Summary of the method: as §1

Gal6S(b1-4)GlcNAc6S = target: Gal6S(b1-4)GlcNAc6S
Summary of the method: as §1

GalNAc(b1-3)GalNAc = target: GalNAc(b1-3)GalNAc
Summary of the method: as §1

[15] = target: GalNAc(b1-4)GlcNAc(b1-2)Man(a1-3)[GalNAc(b1-4)GlcNAc(b1-2)Man(a1-6)]Man(b1-4)GlcNAc(b1-4)GlcNAc
Summary of the method: as §1

[16] = target: GlcNAc(a1-4)Gal(b1-4)GlcNAc(b1-3)Gal(b1-4)GlcNAc
Summary of the method: as §1

[17] = target: GlcNAc(a1-4)Gal(b1-4)GlcNAc(b1-3)Gal(b1-4)[Fuc(a1-3)]GlcNAc(b1-3)Gal(b1-4)[Fuc(a1-3)]GlcNAc
Summary of the method: as §1

[18] = target: GlcNAc(b1-2)Man(a1-3)[GlcNAc(b1-2)Man(a1-6)]Man(b1-4)GlcNAc(b1-4)[Fuc(a1-6)]GlcNAc
Summary of the method: as §1

[19] = target: GlcNAc(b1-2)[GlcNAc(b1-4)]Man(a1-3)[GlcNAc(b1-4)][GlcNAc(b1-2)[GlcNAc(b1-6)]Man(a1-6)]Man(b1-4)GlcNAc(b1-4)GlcNAc
Summary of the method: as §1

GlcNAc(b1-4)GlcNAc = target: GlcNAc(b1-4)GlcNAc
Summary of the method: as §1

[20] = target: Man(a1-2)Man(a1-2)Man(a1-3)Man
Summary of the method: as §1

[21] = target: Man(a1-2)Man(a1-3)[Man(a1-2)Man(a1-6)]Man
Summary of the method: as §1

[22] = target: Man(a1-2)Man(a1-6)[Man(a1-3)]Man(a1-6)[Man(a1-2)Man(a1-2)Man(a1-3)]Man(b1-4)GlcNAc(b1-4)GlcNAc
Summary of the method: as §1

[23] = target: Neu5Ac(a2-3)Gal(b1-3)GalNAc6S
Summary of the method: as §1

[24] = target: Neu5Ac(a2-3)Gal(b1-4)GlcNAc6S
Summary of the method: as §1

[25] = target: Neu5Ac(a2-3)Gal(b1-4)[Fuc(a1-3)]GlcNAc(b1-3)Gal(b1-4)GlcNAc
Summary of the method: as §1

[26] = target: Neu5Ac(a2-3)Gal(b1-4)[Fuc(a1-3)]GlcNAc(b1-3)GalNAc
Summary of the method: as §1

[27] = target: Neu5Ac(a2-6)Gal(b1-4)GlcNAc(b1-3)Gal(b1-4)GlcNAc(b1-3)Gal(b1-4)GlcNAc
Summary of the method: as §1

[28] = target: Neu5Ac(a2-6)Gal(b1-4)GlcNAc(b1-3)Gal(b1-4)[Fuc(a1-3)]GlcNAc(b1-3)Gal(b1-4)[Fuc(a1-3)]GlcNAc
Summary of the method: as §1

[29] = target: Neu5Ac(a2-6)Gal(b1-4)GlcNAc6S
Summary of the method: as §1

[30] = target: Neu5Gc(b2-6)Gal(b1-4)GlcNAc
Summary of the method: as §1

B1: Flo11 (Saccharomyces cerevisiae), P08640 (protein)
chain: MQRPFLLAYLVLSLLFNSALGFPTALVPRGSSEGTSCNSIVNGCPNLDFNWHMDQQNIMQYTLDVTSVSWVQDNTYQITIHVKGKENIDLKYLWSLKIIGVTGPKGTVQLYGYNENTYLIDNPTDFTATFEVYATQDVNSCQVWMPNFQIQFEYLQGSAAQYASSWQWGTTSFDLSTGCNNYDNQGHSQTDFPGFYWNIDCDNNCGGTKSSTTTSSTSESSTTTSSTSESSTTTSSTSESSTTTSSTSESSTSSSTTAPATPTTTSCTKEKPTPPTTTSCTKEKPTPPHHDTTPCTKKKTTTSKTCTKKTTTPVPTPSSSTTESSSAPVPTPSSSTTESSSAPVTSSTTESSSAPVPTPSSSTTESSSAPVTSSTTESSSAPVTSSTTESSSAPVPTPSSSTTESSSAPVTSSTTESSSAPVTSSTTESSSAPVTSSTTESSSAPVTSSTTESSSAPVPTPSSSTTESSSAPVTSSTTESSSAPVPTPSSSTTESSSAPVTSSTTESSSAPVPTPSSSTTESSSAPAPTPSSSTTESSSAPVTSSTTESSSAPVPTPSSSTTESSSTPVTSSTTESSSAPVPTPSSSTTESSSAPVPTPSSSTTESSSAPAPTPSSSTTESSSAPVTSSTTESSSAPVPTPSSSTTESSSAPVPTPSSSTTESSSAPVPTPSSSTTESSSAPVTSSTTESSSAPVTSSTTESSSAPVPTPSSSTTESSSAPVPTPSSSTTESSSAPVPTPSSSTTESSSAPVTSSTTESSSAPVPTPSSSTTESSSAPVPTPSSSTTESSSAPVPTPSSSTTESSVAPVPTPSSSSNITSSAPSSTPFSSSTESSSVPVPTPSSSTTESSSAPVSSSTTESSVAPVPTPSSSSNITSSAPSSIPFSSTTESFSTGTTVTPSSSKYPGSQTETSVSSTTETTIVPTKTTTSVTTPSTTTITTTVCSTGTNSAGETTSGCSPKTVTTTVPTTTTTSVTTSSTTTITTTVCSTGTNSAGETTSGCSPKTITTTVPCSTSPSETASESTTTSPTTPVTTVVSTTVVTTEYSTSTKPGGEITTTFVTKNIPTTYLTTIAPTPSVTTVTNFTPTTITTTVCSTGTNSAGETTSGCSPKTVTTTVPCSTGTGEYTTEATTLVTTAVTTTVVTTESSTGTNSAGKTTTGYTTKSVPTTYVTTLAPSAPVTPATNAVPTTITTTECSAATNAAGETTSVCSAKTIVSSASAGENTAPSATTPVTTAIPTTVITTESSVGTNSAGETTTGYTTKSIPTTYITTLIPGSNGAKNYETVATATNPISIKTTSQLATTASASSVAPVVTSPSLTGPLQSASGSAVATYSVPSISSTYQGAANIKVLGNFMWLLLALPVVF
How did the “glycan array binding signal (z-score)” value [1] turn out when B1 was run?
The value was 4.03.

What about the “glycan array binding signal (z-score)” value [2] of the same binder?
The value was 0.319.

What about the “glycan array binding signal (z-score)” value [3] of the same binder?
Its value is 1.35.

And the “glycan array binding signal (z-score)” value [4]?
Its value is 5.39.

And the “glycan array binding signal (z-score)” value [5]?
Its value is -0.315.

What about the “glycan array binding signal (z-score)” value [6] of the same binder?
The value was -0.389.

What about the “glycan array binding signal (z-score)” value [7] of the same binder?
Its value is -0.826.

And the “glycan array binding signal (z-score)” value [8]?
The value was -0.692.

And the “glycan array binding signal (z-score)” value (Fuc(a1-4)GlcNAc)?
Its value is 0.442.

What about the “glycan array binding signal (z-score)” value [9] of the same binder?
The value was 0.723.

And the “glycan array binding signal (z-score)” value [10]?
Its value is 0.122.

What about the “glycan array binding signal (z-score)” value (Gal(a1-4)GlcNAc) of the same binder?
Its value is -0.72.

And the “glycan array binding signal (z-score)” value (Gal(a1-6)Glc)?
Its value is -0.453.

And the “glycan array binding signal (z-score)” value (Gal(b1-3)Gal(b1-4)GlcNAc)?
Its value is 0.164.

And the “glycan array binding signal (z-score)” value [11]?
The value was -0.241.

What about the “glycan array binding signal (z-score)” value [12] of the same binder?
The value was -0.512.

And the “glycan array binding signal (z-score)” value [13]?
Its value is -1.34.

What about the “glycan array binding signal (z-score)” value [14] of the same binder?
The value was -1.05.

What about the “glycan array binding signal (z-score)” value (Gal3S(b1-4)Glc) of the same binder?
The value was 0.09.

What about the “glycan array binding signal (z-score)” value (Gal6S(b1-4)GlcNAc6S) of the same binder?
The value was 0.193.

What about the “glycan array binding signal (z-score)” value (GalNAc(b1-3)GalNAc) of the same binder?
Its value is -0.184.

And the “glycan array binding signal (z-score)” value [15]?
Its value is 0.79.

And the “glycan array binding signal (z-score)” value [16]?
Its value is 6.8.

What about the “glycan array binding signal (z-score)” value [17] of the same binder?
Its value is 3.01.

What about the “glycan array binding signal (z-score)” value [18] of the same binder?
Its value is 3.49.

What about the “glycan array binding signal (z-score)” value [19] of the same binder?
The value was 0.283.

What about the “glycan array binding signal (z-score)” value (GlcNAc(b1-4)GlcNAc) of the same binder?
Its value is -0.781.

And the “glycan array binding signal (z-score)” value [20]?
Its value is 7.09.

And the “glycan array binding signal (z-score)” value [21]?
The value was -0.669.

And the “glycan array binding signal (z-score)” value [22]?
Its value is -1.08.

And the “glycan array binding signal (z-score)” value [23]?
Its value is -0.833.

And the “glycan array binding signal (z-score)” value [24]?
The value was 0.179.

What about the “glycan array binding signal (z-score)” value [25] of the same binder?
Its value is 2.91.

What about the “glycan array binding signal (z-score)” value [26] of the same binder?
The value was 3.06.

And the “glycan array binding signal (z-score)” value [27]?
The value was -0.252.

And the “glycan array binding signal (z-score)” value [28]?
Its value is 0.359.

And the “glycan array binding signal (z-score)” value [29]?
Its value is -0.192.

What about the “glycan array binding signal (z-score)” value [30] of the same binder?
Its value is 0.414.
